The record followed here is PubChem BioAssay AID492952 (Southern Research Specialized Biocontainment Screening …, 2010).

Structures are written as SMILES. Among all 2,300 compounds or so, about 1,500 (65%) were called active. How the calls were made is not given here. The set was probably picked from earlier hits. This is one part of the list. Results with a measured potency or affinity are listed apart.

The experiment is described as follows: replicating M. tuberculosis growth inhibition, dose response, non-replicating M. tuberculosis project, H37Rv (AID 492952).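 Further: Mycobacterium tuberculosis grown in culture; growth inhibition read after a week of incubation; 0% = bacteria alone untreated and 100% = bacteria with high antibiotic.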 The note with it: series mostly up to 50 µM; inhibition: at the top concentration.
On to `COC(=O)c1ccccc1NC(=O)C1CC(c2ccc(F)cc2)=NO1` (centres undefined), for which the “inhibition” value is 0.43% (inactive).
For the compound `CC(=O)CCC1CC(c2ccc(Cl)cc2)=NO1` (centres undefined), the “inhibition” value was -2.41% (inactive).
For `CC(C)(C)c1ccc(OCCC(=O)OCC(=O)NC2CCCCC2)cc1`, the “inhibition” value was 7.57% (inactive).
The same measure for `COc1ccc(OCCC(=O)OCC(=O)Nc2ccc(Br)cc2)cc1`: -1.7% (inactive); for `O=C(COc1ccc([N+](=O)[O-])cc1)NNC(=O)c1cccs1`: 1.87% (inactive).
Regarding `CC/C(=C\c1oc2cc3ccccc3cc2[n+]1CC)Nc1ccccc1`, the “inhibition” value is 7.42% (inactive).
Next, `Brc1ccc(OCCCCN2CCCCC2)cc1`: 4.82% (inactive); `CCc1nnc(NC(=O)CN2CCN(c3ccccc3F)CC2)s1`: 2.97% (inactive); `CCOC(=O)c1c(-c2ccc(C)o2)csc1NC(=O)CN1CCCCC1`: -3.2% (inactive).
Next, `COc1ccc2cc(C(=O)NCc3ccccc3)c(=O)oc2c1`: 2.96% (inactive); `NC(=O)N/N=C/c1ccccc1OC(=O)c1cc2ccccc2oc1=O`: -0.54% (inactive).
Next, `COCCNC(=O)c1cc2cc(Cl)cc(Cl)c2oc1=O`: 17.8% (inactive); `COc1cccc2cc(C(=O)c3ccc([N+](=O)[O-])cc3)oc12`: -3.88% (inactive).
For the compound `CC(C)[C@H](NC(=O)c1ccc(Br)cc1)C(=O)NC1CCCCC1`, the “inhibition” value is -2.73% (inactive).
The same measure for `Oc1ccc(Cl)cc1CNCc1ccc(F)cc1`: 6.19% (inactive); for `O=C(N/N=C/c1coc2ccccc2c1=O)c1ccc(Cl)cc1`: -4.23% (inactive).
In the case of `O=C(N/N=C/c1cccc(F)c1)c1c(O)c2ccccc2[nH]c1=O`, the “inhibition” value was -1.02% (inactive).
As for `C=CCn1c(=O)c(C(=O)Nc2cccnc2)c(O)c2ccccc21`, the “inhibition” value is 4.9% (inactive).
The same measure for `O=C1CC(N2CCSCC2)C(=O)N1CCc1ccccc1` (centres undefined): -2.96% (inactive).
With `Cc1cc2ccccc2n1CCNC(=O)C(C)(C)C`, the “inhibition” value is 0.54% (inactive).
Next, `CC1CCN(CCOCCSc2ccc(Cl)cc2)CC1`: 3.18% (inactive).
Next, `O=C(COc1ccc(Cl)cc1)Nc1ccc2[nH]ncc2c1`: -6.62% (inactive).
The same measure for `CCCCCCNC(=O)c1ccc(Br)o1`: -4.43% (inactive).
On to `COc1ccc(C(=O)Nc2ccccc2C(=O)N/N=C/c2ccco2)cc1`, for which the “inhibition” value is -1.33% (inactive).
The same measure for `C=CCNc1nc(C(=O)OCC(=O)c2cccc(Br)c2)cs1`: -5.99% (inactive); for `CCOc1ccc(OCc2ccc(C(=O)N/N=C(\C)c3ccccn3)cc2)cc1`: 6.16% (inactive); for `CC(=O)NCCOC(=O)Nc1sc(=S)n(C)c1C`: 0.93% (inactive).
The same measure for `C/C(=N\Nc1ccc(Cl)cc1)c1ccccn1`: 5.57% (inactive); for `Cc1cc(O)c(-c2cc(O)c(C)cc2O)cc1O`: 7.62% (inactive).
The same measure for `COC(=O)c1ccc(COC(=O)CCS(=O)(=O)c2ccc(C)cc2)cc1`: 1.11% (inactive).
`O=C(COC(=O)c1ccccn1)Nc1cccc(Cl)c1Cl`: the “inhibition” value is 7.17% (inactive).
Next, `CC(C)(C)C(=O)COc1ccccc1[N+](=O)[O-]`: 5.63% (inactive); `COCCn1c(C)cc(C(=O)COC(=O)c2ccc(Br)o2)c1C`: 2.14% (inactive).
Take `C=CC[n+]1ccn(-c2nc3ccccc3nc2[N-]S(=O)(=O)c2cccs2)c1`: the “inhibition” value was 0.1% (inactive).

Broadly, the inhibition is the drop in the measured response relative to a control, in per cent.
